Unmarked numbers belong to inactive results. The source made the active and inactive calls. Calls follow the shape of the dose curve; as a rule, active = well fitted inhibition curve with a large enough effect; inconclusive = small, poorly fitted or top-dose-only effect; inactive = flat fitted curve, though single readings scatter.
Potency is read from the fitted curve at half-maximal effect.

For this test, the system named is Nanoluciferase (engineered Oplophorus gracilirostris luciferase). As to the kind of experiment: Primary Nanoluciferase (NLuc) qHTS assay for identification of artifact compounds. (AID 1845222). The settings on record: NLuc-conditioned medium, Nano-Glo luminescence, 5 min; series mostly up to 54.1 µM; activity, negative = inhibition: at the top concentration. From the text: PI: Alexander Tropsha Ph.D.
UNC Eshelman School of Pharmacy
University of North Carolina, Chapel Hill, North Carolina
Hits from high-throughput screening (HTS) of chemical libraries are often false positives due to their interference with the assay detection technology. In response to this problem, we generated the largest publicly available library of chemical liabilities and developed a free webtool to predict HTS artifacts, both of which are described herein. More specifically, we generated, curated, and integrated HTS datasets for thiol reactivity, redox activity, and luciferase (firefly and nano) activity. Using these curated datasets, we developed and validated several Quantitative Structure-Interference Relationship (QSIR) models to predict nuisance behavior. […] These models were employed for virtual profiling of the National Center for Advancing Translational Science's (NCATS) in-house library, and 256 compounds for each assay were selected for the experimental validation of nuisance behavior. The BA for these external predictions ranged from 58 to 78% for compounds within the applicability domains of the models. […] The models developed in this study, along with aggregation models previously developed by our group (SCAM Detective) were implemented in "Liability Predictor," an online tool which may be used as part of chemical library design or for triaging HTS hits. Both the models and the curated datasets are publicly available at https://liability.mml.unc.edu/.
SEQUENCE No. (e.g., 1, 2, 3, etc.); […] (e.g., Cells, Incubation, Reagent, etc.); VALUE; DESCRIPTION.
1; Reagent; 2 uL; Nanoluciferase media.
2; Compounds and control; 16 nL; Kalypsis pin tool (Wako USA) equipped with a 1536-well pin head.
4; Reagent; 2 uL; Luciferase enzyme.
6; Detection; Luminescence, ViewLux microplate reader.
NOTES (numbers refer to Sequence numbers above)
1. Medium was collected from the culture flasks of NLuc-expressing S16 cells (80% confluent) prior to cell plating, filtered through a 0.22um filter, and frozen at -20C prior to use. Media was diluted (1:55) and 2 uL was dispensed into all wells of a 1536-well assay plate (solid-bottom white plate; Greiner Bio One, Monroe, NC).
2. A Wako Pin-tool (Wako Automation, Richmond, VA) was used to transfer 16 nL of compounds (consisting of 7-plates in qHTS format, final concentration range 18.3 nM to 114 uM) or control Cilnidipine (final concentration range 623 nM to 80 uM).
3. 15 min. incubation at room temperature protected from light.
4. 2 uL of NLuc substrate (1:100 in Nano-Glo luciferase buffer; Nano-Glo luminescence assay, Promega, Madison, WI) was dispensed for a final assay volume of 4 uL.
5. Plates were centrifuged (121xg, 15 seconds) and incubated for 5 minutes.
6. Samples were read for luminescence on a ViewLux CCD imager (PerkinElmer). Data were normalized to no-enzyme (0% activity) and no-inhibitor (DMSO; 100%) controls and the resulting percent inhibition data were fitted to a 4-parameter Hill equation using NCATS in-house software.
With `COc1ccc2c(c1)C[C@H](C(=O)Nc1ccc(-c3cn[nH]c3)cc1OCCN(C)C)CO2`, the “activity, negative = inhibition” value is -1.51%.
Still for that read-out and setting: the result for `CCN1CCC[C@@H]1CNC(=O)c1ccc2c(c1)NC(=O)/C(=C/c1ccccc1F)S2` reads -4.14%.
For the molecule `COc1ccccc1NC(=O)Nc1ccc2ccccc2c1`, the “activity, negative = inhibition” value was -3.32%.
Same read-out and setting: to `CC(C)COc1ccc(CNC(=O)N(Cc2ccc(F)cc2)C2CCN(C)CC2)cc1` belongs -0.612%.
Still for that read-out and setting: to `Cc1nnsc1C(=O)Nc1ccc(-n2nc(C(F)(F)F)cc2C(F)(F)F)cc1` belongs 3.33%; to `COCCNCc1ccc(-c2cc3nccc(Oc4ccc(NC(=S)NC(=O)Cc5ccc(F)cc5)cc4F)c3s2)nc1`, -5.55%; to `COC(=O)/C=C/C(=O)N(O)CCCCNCc1ccc(COC(=O)Nc2cccc3ccccc23)cc1`, -25.6%.
`C[N+]1(C)[C@@H]2CC[C@H]1CC(OC(=O)C(O)c1ccccc1)C2` (stereo not given in full): the “activity, negative = inhibition” value is 2.97%.
The same measure, in the same setting: the result for `CCN1CCN(Cc2ccc(-c3cc4c(NC(C)c5ccccc5)ncnc4[nH]3)cc2)CC1` (stereo not given) reads -2.03%; that for `CC[C@H]1OC(=O)[C@H](C)[C@@H](O[C@H]2C[C@@](C)(OC)[C@@H](O)[C@H](C)O2)[C@H](C)[C@@H](O[C@@H]2O[C@H](C)C[C@H](N(C)C)[C@H]2O)[C@](C)(O)C[C@@H](C)/C(=N/OCOCCOC)[C@H](C)[C@@H](O)[C@]1(C)O`, 4.73%.
Same read-out and setting: to `CC1OC2O[C@H]3[C@@H](OCC(O)[C@H]3O)OC(=O)C34CCC(C)(C)CC3C3=CCC5C6(C)CC(O)C(OC7OC(CO)C(O)C(O)C7O[C@@H]7OC[C@H](OC(=O)CC(C)(O)CC(=O)OC1C(OC1OCC(O)C(O)C1O)C2O)[C@@H](O)[C@H]7O)C(C)(CO)C6CCC5(C)C3(C)CC4` (stereo not given in full) belongs 1.86% [at 25.7 µM].
As for `CCCCc1nc(C)c(CC(=S)N(C)C)c(=O)n1Cc1ccc(-c2ccccc2-c2nn[nH]n2)cc1`, the Potency is 16.9 µM (active).
As for `C=C1C(=O)O[C@@H]2C[C@@]3(C)CCC[C@H](C)C3=C[C@H]12`, the “activity, negative = inhibition” value was 0.67%.
The same measure, in the same setting: to `c1ccc(Cn2c(-c3ccc(OCC(C4CCNCC4)n4c(-c5ccccc5)nc5ccccc54)cc3)nc3ccccc32)cc1` (stereo not given) belongs 1.48%.
Still for that read-out and setting: to `O=C(Nc1ncc(SCCN2CCCC2)s1)C1(c2ccc(S(=O)(=O)C3CC3)cc2)CC1C1CCCCC1` (stereo not given) belongs -1.78%.
The same measure, in the same setting: the result for `COc1ccc2c(c1)CN(C(=O)CCN1CCC(Cc3ccccc3)CC1)CCS2` reads -1.17% [at 25.7 µM]; that for `CN(C)CCCNc1nc(CN2CCN(C(c3ccc(Cl)cc3)c3ccc(Cl)cc3)CC2)nc2ccccc12`, -5.81%; that for `CC[C@H](C)[C@H]1O[C@]2(CC[C@@H]1C)C[C@@H]1C[C@@H](C/C=C(\C)[C@@H](O[C@H]3C[C@H](OC)[C@@H](O[C@H]4C[C@H](OC)[C@@H](O)[C@H](C)O4)[C@H](C)O3)[C@@H](C)/C=C/C=C3\CO[C@@H]4[C@H](O)C(C)=C[C@@H](C(=O)O1)[C@]34O)O2`, 0%.
As to `CC(=O)N[C@@H](CC(=O)O)C(=O)N[C@@H](CCC(=O)O)C(=O)N[C@H](C(=O)N[C@@H](CC(=O)O)C(=O)Nc1ccc2c(C)cc(=O)oc2c1)C(C)C`, the “activity, negative = inhibition” value was -3.67%.
For the molecule `CC1OC2OC3C(OCC(O)C3O)OC(=O)C34CCC(C)(C)CC3C3=CCC5C6(C)CC(O)C(OC7OC(CO)C(O)C(O)C7OC7OCC(OC(=O)CC(C)(O)CC(=O)OC1C(OC1OCC(O)C(O)C1O)C2O)C(O)C7O)C(C)(CO)C6CCC5(C)C3(C)CC4O` (stereo not given), the “activity, negative = inhibition” value is 3.2% [at 25.7 µM].
On the same count and under the same terms, to `Nc1nc(NCC2CCC(CNS(=O)(=O)c3cccc4ccccc34)CC2)nc2ccccc12` (stereo not given) belongs -3.04%.
On the same count and under the same terms, to `CC1CCC2C(C)(C)C(O)CCC2(C)C12Cc1c(O)cc3c(c1O2)CN(C(CCCN=C(N)N)C(=O)O)C3=O` (stereo not given) belongs 4.32% [at 25.7 µM]; to `COC1CC(=O)C23C(=O)NC(CC(C)C)C2C(C)C(C)=CC3/C=C(\C)CCC(O)C1O` (stereo not given), -3.52% [at 25.7 µM]; to `CC(=O)Nc1ccc(C(=O)Nc2ccccc2N)cc1`, -1.98% [at 25.7 µM].
The same measure, in the same setting: the result for `CC/C(=C(\c1ccc(O)cc1)c1ccc(OCCNC)cc1)c1ccccc1` reads 1.46%.
Turning to `CC(C)[C@@H](C)/C=C/[C@@H](C)[C@H]1CC[C@H]2C3=CC=C4C[C@@H](O)CC[C@]4(C)C3=CC[C@]12C`, the “activity, negative = inhibition” value is -3.19%.
The same measure, in the same setting: to `Clc1ccccc1CNCC1CCC(CNCc2ccccc2Cl)CC1` (stereo not given) belongs 3.84%; to `CC(=O)Nc1nc2c(Oc3cc(-c4ccc(C(F)(F)F)cc4)ncn3)cccc2s1`, 2.1%; to `COc1ccc(NS(=O)(=O)c2sc3ccc(Cl)cc3c2C)cc1N1CCNCC1`, 1.95%.
Same read-out and setting: the result for `C/C=C(/COC(=O)/C(C)=C/C)C(=O)OC/C=C/c1ccc(OC)cc1` reads 1.17%; that for `C[C@@H](c1nc(-c2ccc(C#N)cc2)cs1)[C@](O)(Cn1cncn1)c1cc(F)ccc1F`, -0.331%.
The same measure, in the same setting: the result for `O=C(NNc1ccccc1)c1ccncc1` reads -0.779%.
For `CCC(=O)c1cc(-c2ccc(Cl)cc2)n(-c2ccc(S(N)(=O)=O)cc2)c1C`, the “activity, negative = inhibition” value is -5.26%.
The same measure, in the same setting: to `FC(F)(F)c1ccc(CNc2ccc(Cc3c[nH]c4ncccc34)cn2)cc1` belongs 0%.
Same read-out and setting: to `COc1ccccc1-c1c[nH]c2ncc(-c3cncc(C(=O)N(C)C)c3)cc12` belongs 1.73%; to `COc1cc(-c2cc(-c3cccc(O)c3)cnc2N)cc(OC)c1OC`, 1.38%; to `COc1ccc(-c2cc(C(O)C3CCCCN3)c3ccccc3n2)cc1` (stereo not given), 0.684%.
Regarding `CCC[C@@H](NC(=O)N1C(=O)C(CC)(CC)[C@@H]1Oc1ccc(C(=O)N2CCN(C)CC2)cc1)c1ccc2c(c1)OCO2`, the “activity, negative = inhibition” value was 3.47%.
Still for that read-out and setting: to `N#Cc1c[nH]c2c(C(=O)N3CCN(CCc4ccc(F)cc4)CC3)cccc12` belongs 1.74%; to `CN(Cc1ccc(C(=O)O)cc1)c1ccc(OCc2c(-c3c(Cl)cccc3Cl)noc2C2CC2)nc1C(F)(F)F`, -2.33%.

Values taken from PubChem BioAssay (NCATS).
